# RGS4 inh – Inhibitors of Regulator of G Protein Signaling (RGS) 4: qHTS. 390,000 tested, 0.039% active. Potency, µM (titrated, usually from 114 µM), for the others: at the top dose activity change, negative = inhibition, usual class: inhibitors. AID 504845, 2011. Regulator of G-protein signaling 4 (Homo sapiens), P49798. Transcreener GDP fluorescence polarization, RGS4-accelerated GTP hydrolysis; also: potency is read from the fitted curve at half-maximal effect; % is scaled to controls: 0 for no effect and ±100 for the full control effect; nearly all actives have a fitted effect of over 75% in size
# Target sequence (P49798 whole entry, looked up): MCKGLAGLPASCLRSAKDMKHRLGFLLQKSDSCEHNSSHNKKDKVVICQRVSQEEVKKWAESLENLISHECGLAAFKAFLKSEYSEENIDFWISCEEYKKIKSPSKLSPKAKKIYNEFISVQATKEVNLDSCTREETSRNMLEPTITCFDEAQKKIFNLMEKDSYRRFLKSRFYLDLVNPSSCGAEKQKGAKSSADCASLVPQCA
#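 MLSMR compounds (23 nl, pin-transferred) preincubated 10 min at room temperature with a 500nM (2x) first reagent, then RGS4 at 900nM (2x) plus Transcreener GDP mix added; fluorescence polarization (620/688 nm) read before and after 90 min at 30 °C.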
# LDHA inh – qHTS assay for inhibitors of human lactate dehydrogenase; L-lactate dehydrogenase A chain (Homo sapiens), P00338; purified LDHA, NADH/diaphorase-resazurin fluorescence; hits give low values; activity change, % (values are at about 110 or 230 µM); 480,000 tested, 0.15% active; in the data active = activity change below about -30%; inconclusive = mostly about -25% to -30%;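 also: plate controls were DMSO wells for no effect and wells without enzyme for full effect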
#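 Remaining NADH was detected by diaphorase (0.133 mg/mL) converting 37 µM resazurin to fluorescent resorufin, read at 0 and 20 minutes. The preceding 5-minute room-temperature reaction used 2 nM LDHA, 0.2 mM sodium pyruvate and 0.06 mM NADH at pH 7.4.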
# Anesthetic bind – qHTS Assay for Identification of Novel General Anesthetics. Potency, µM (top dose mostly 77.5 µM), for the others: at the top dose activity change, negative = displacement, hits mostly inhibitors. 350,000 tested, 0.074% active. apoferritin/1-aminoanthracene competitive binding, fluorescence. AID 485281, 2010; also: potency is read from the fitted curve at half-maximal effect; % is scaled to controls: 0 for no effect and ±100 for the full control effect; nearly all actives have a fitted effect of over 20% in size
# Target sequence (P02791 2-175 limits assumed): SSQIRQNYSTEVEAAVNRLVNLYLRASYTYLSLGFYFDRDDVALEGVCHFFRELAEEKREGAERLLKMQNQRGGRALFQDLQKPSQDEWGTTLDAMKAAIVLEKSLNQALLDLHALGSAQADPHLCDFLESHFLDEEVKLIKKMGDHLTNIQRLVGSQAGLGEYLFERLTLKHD
#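 10 uM apoferritin + 50% sat. 1-AMA, PBS; cpd 10 min RT; Ex380/Em535 endpoint; normalized to free probe vs complex; 4-param Hill fit; propofol titration as pos. ctrl.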
# AT treatment – qHTS Assay for Identifying a Potential Treatment of Ataxia-Telangiectasia; F2112 A-T fibroblasts, KAP-1 phosphorylation AlphaLISA; neocarzinostatin DNA damage 30 min before lysis; Potency, µM (series often up to 57.5 µM), without a hit: top-dose activation, usual class: activators; 320,000 tested, 0.19% active; also: potency is read from the fitted curve at half-maximal effect; % of control where 0% means no effect; nearly all actives have a fitted effect of over 45% in size
#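 ATM-like activity read as KAP-1 phosphorylation via AlphaLISA donor/acceptor antibody pairs after lysis and 6 hr at 25C. Cells were ATM-null patient fibroblasts (F2112, hTERT), dosed 60 min, then exposed to the DSB inducer NCS for 30 min.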
# * marks the source's active call; other numbers are inactive results; ? = inconclusive; · = not tested or not shown; ! = a repeat was not active; [ ] = another dose, or the depositor's remark. This is a sample that favours compounds with a hit; in the whole collection about 0.35% have one here. Unless noted, calls follow the shape of the dose curve; as a rule, active = well fitted curve in the direction sought with a large enough effect; inconclusive = small, poorly fitted or top-dose-only effect, or another doubt; inactive = no such curve, though single readings can be large; an effect the other way counts as inactive or inconclusive.
SMILES,RGS4 inh,LDHA inh,Anesthetic bind,AT treatment
Oc1cccc(C2c3[nH]c4ccccc4c3CCN2Cc2ccoc2)c1 (stereo not drawn),-19.7%,-121.5*,-8.3%,11.8%
Cn1c(=O)c2c(nc(NCCO)n2Cc2cccc(Br)c2)n(C)c1=O,·,4.1,·,·
O=C(Cn1c(SCC(=O)Nc2ccc(F)cc2)nc2ccccc21)NCc1ccccc1Cl,-10.9%,-32.4*,29.4%,·
S=c1[nH]nc(COc2ccccc2)n1/N=C/c1cccc(Cl)c1Cl,-39.1%,-7.8,-21.8%,-5.0%
Cc1cc(NC(=O)CS(=O)CC(=O)Nc2c(C)cccc2C)ccc1-n1cnnn1 (stereo not drawn),-10.1%,-5.7,-19.7%,2.2%
Cc1cc(C(C)(C)C)ccc1OCCOCCN1CCCC1,-1.8%,-11.0,?,-0.3%
NS(=O)(=O)c1ccc(O)c(NC(=O)c2ccc([N+](=O)[O-])cc2)c1,-26.7%,-57.2*,-6.7%,-0.2%
Cc1ccc2c(CN(C)CCOc3ccccc3Cl)cc(=O)oc2c1,·,2.1,·,·
COc1ccc(/C=C2\C(=O)ON=C2c2ccccc2)cc1,-100.2%[56.9 µM],-31.8*,-10.8%,-7.0%
O=C(/C=C/c1ccccc1Cl)Nc1ccc2c(c1)C(=O)NC2=O,-48.2%,-46.3*,-7.3%,-12.6%
CC1(C)Cc2c(c(N3CCOCC3)nc3sc(C(N)=O)c(N)c23)CO1,-17.2%,-1.5,2.2%,22.4µM*
O=C(C1CCN(Cc2cccs2)CC1)N1CCN(Cc2ccc3c(c2)OCO3)CC1,-3.1%,-32.5*,-4.2%,2.2%
CCCCNc1c(-c2cccc(-c3ccc(OC)cc3)c2)nc2ccc(C)cn12,-10.7%,-0.6,·,35.5µM*
O=C(Nc1cc([N+](=O)[O-])ccc1O)c1ccc2c(c1)C(=O)N(Cc1ccco1)C2=O,?,-55.5*,0.7%,-5.7%
Cc1cccc(NC(=O)COc2ncnc3ccc(Br)cc23)c1C,·,-30.8*,·,·
COc1ccc2nc(C)cc(Sc3nc4ccccc4s3)c2c1,-42.6%,-0.2,?,22.4µM*
CC(O)CNCCCOc1ccc(C(C)(C)c2ccccc2)cc1 (stereo not drawn),·,-1.7,·,·
Cc1cc(OC(C)C(=O)Nc2ccc3nsnc3c2)ccc1Cl (stereo not drawn),·,11.4,·,·
CS(=O)(=O)c1ccc(C(=O)CSc2ccc(F)cc2)cc1,·,-1.8,·,·
COc1ccc(OC)c(NC(=O)CCn2nc(-c3ccccc3OC)c3c(C)cc(C)nc32)c1,·,-21.0,·,·
CCCCCCOc1ccc(C(=O)NCCCn2ccnc2)cc1,3.7%,0.3,14.1µM*,-1.2%
CC(C)N(CCNC(=O)c1cc2cc(F)ccc2[nH]1)C(C)C,·,1.3,·,·
CCc1cc2c(CN3CCN(c4ccc(F)cc4)CC3)cc(=O)oc2cc1O,·,9.9,·,·
COc1ccc(C2c3ccc4ccccc4c3Oc3ncn(CCO)c(=N)c32)cc1OC (stereo not drawn),10.0%,-4.5,-16.2%,3.6%
COCCCNCCCOc1ccc(C(C)(C)c2ccccc2)cc1,-16.5%,-21.4,?,-2.2%
SMILES,RGS4 inh,LDHA inh,Anesthetic bind,AT treatment
Cc1ccccc1CNC(=O)Cn1ccc2c(C)nn(C)c2c1=O,·,7.8,·,·
CCCCNC(C(=O)Nc1ccc([N+](=O)[O-])cc1Br)c1ccccc1 (stereo not drawn),3.9%,-31.5*,-3.9%,14.0%
Cl/C(=C/c1ccc(Cl)cc1)c1ncc(-c2ccc(Cl)cc2)o1,·,3.9,·,·
COC(=O)c1ccc(C(=O)Nc2ccc(F)cc2)cc1,12.0%,0.6,·,28.2µM*
C#CCCOc1ccc(C(=O)c2ccc(-c3no[n+]([O-])c3C#N)cc2)cc1,·,-11.6,·,·
Cc1cc(C)c2oc(C(=O)NCc3ccccc3)cc(=O)c2c1,3.9%,-2.5,-1.2%,2.9%
COc1ccc(-c2nn3c(CN4CCOCC4)nnc3s2)c(OC)c1,·,-6.2,·,·
Oc1c(Cl)cc(Cl)c(Cl)c1Sc1c(O)c(Cl)cc(Cl)c1Cl,·,-1.6,·,·
CCCc1ccc(Oc2cc(C)nc(N3CCOCC3)n2)cc1,20.6%,4.3,-8.5%,25.1µM*
O=C1CCCCCCC1Sc1ccccc1[N+](=O)[O-] (stereo not drawn),-9.5%[11.4 µM],-0.5,7.94µM*,-0.2%
Cc1cc(C)c2nc(-c3ccc(Cl)s3)cc(C(=O)O)c2c1,·,-0.4,·,·
COc1ccc(NC(=O)CSc2nnc(C3CCCCC3)n2N)cc1,0.3%,-7.1,?,-7.7%
COCC(=O)N1CCN(c2oc(-c3cccc(C)c3)nc2S(=O)(=O)c2ccc(F)cc2)CC1,·,1.6,·,·
COC(=O)c1ccc(NC(=O)Cc2ccc(F)cc2)cc1,28.8%,-15.2,-14.4%,-0.7%
O=C(Nc1ccccc1NS(=O)(=O)c1cccs1)c1ccc(Cl)cc1[N+](=O)[O-],·,61.2,·,·
CN1OC[C@@H]2CN(S(=O)(=O)c3cccc4ccccc34)[C@H](c3ccc(-c4ccccc4)cc3)C[C@@H]21,·,-30.3*,·,·
Fc1ccc(C2=NN(c3ccccc3)C(c3ccco3)C2)cc1 (stereo not drawn),12.0%,-2.3,318.8%,7.1%[11.5 µM]
NCCOc1ccc(C23CC4CC(CC(C4)C2)C3)cc1,-0.6%,-12.0,11.2µM*,-9.1%
N#C/C(=C/c1ccc(F)cc1)C(N)=S,-53.5%,-4.7,-7.5%,3.55µM*
COCC(=O)N1CCN(c2oc(-c3ccc(C)cc3)nc2S(=O)(=O)c2ccc(F)cc2)CC1,·,-35.5*,·,·
O=c1oc2cc(OCCN3CCN(CCO)CC3)ccc2cc1-c1ccccc1,·,8.5,·,·
CC(C)Oc1ccc2ccccc2c1/C=C(\C#N)c1nc2ccccc2[nH]1,·,-30.4*,·,·
CC1CCCCC1NC(=O)c1cc2c(=O)n3ccccc3nc2n1C (stereo not drawn),0.6%,0.2,94.5%,?
Fc1ccc2[nH]c3c(NCCN4CCOCC4)ncnc3c2c1,-17.0%[56.9 µM],-34.8*,-10.8%,5.7%
CSc1ccccc1NC(=O)CNCCCN1CCOCC1,-28.9%,-36.2*,-1.6%,6.0%
SMILES,RGS4 inh,LDHA inh,Anesthetic bind,AT treatment
CCC(C)c1ccc(NC(=O)CSc2nncn2N)cc1 (stereo not drawn),-19.0%,-1.6,?,-9.3%
O=C(/C=C/c1ccccc1)Nc1ccc2c(c1)C(=O)NC2=O,-19.3%,-0.6,2.4%,6.1%
NNC(=O)c1ccc([N+](=O)[O-])cc1,·,-2.0,·,·
CC(C)(C)c1ccc(S(=O)(=O)/C=C/C#N)cc1,2.12µM*,2.9,·,·
C(=C\c1ccco1)/C1=NN(c2ccccc2)C(c2ccco2)C1 (stereo not drawn),-31.6%,1.6,5.2%,31.6µM*
C/C(C/C(C)=C1/SC(=S)NC1=O)=C1\SC(=S)NC1=O,?,-34.2*,-8.7%,-3.6%
O=C(NNc1ccccc1[N+](=O)[O-])Nc1ccc(Cl)c(Cl)c1,12.4%,-1.8,?,-2.2%
CCCCCC(C)NCc1sccc1C (stereo not drawn),·,-5.7,·,·
O=C(Nc1ccc([N+](=O)[O-])cc1Cl)c1cc(Cl)cc(Cl)c1O,?,1.7,·,·
O=C(Oc1ccc(Br)cc1C(=S)N1CCCCC1)c1cc([N+](=O)[O-])cc([N+](=O)[O-])c1,-33.7%,-8.0,31.6µM*,9.0%
Cc1ccc(-c2ccc(=O)n(CC(=O)N3CCN(c4cccc(C)c4)C(C)C3)n2)cc1 (stereo not drawn),-15.7%,1.5,25.1µM*,3.3%
